For assay [1], the target named is Cellular tumor antigen p53 (Homo sapiens) (UniProt P04637). Kind of assay: Primary qHTS for small molecule compounds that upregulate eGFP-tagged delta133p53alpha (in N-terminal) cells. (AID 2060322).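 For activation: cells pre-induced with doxycycline then dosed without doxycycline; 0% = DMSO vehicle and 100% = reference activator.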 Note: nearly all actives have a fitted effect of over 75% in size. Note: potency is the fitted concentration of half-maximal effect. The following applies: NCI-H358 eGFP-delta133p53alpha fluorescence, 24 h; activation: active compounds read high. The gist of the method: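 NCI-H358 cells pre-induced 24 h with 10 ng/ml doxycycline for eGFP-delta133p53alpha, plated dox-free and exposed 24 h at 37C to titrated compounds. Fixed, Hoechst-stained; gated GFP peak intensity by laser scanning cytometry, normalized to DMSO (0%) and 57.5 uM 5-azacytidine (100%).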
A general note: qHTS replaces the single test concentration by a dilution series.

Assay [2] has as its target Aldehyde dehydrogenase, mitochondrial (Homo sapiens) (UniProt P05091). Kind of assay: qHTS for Inhibitors of the Aldehyde Dehydrogenase Family (ALDH2) Primary screen (AID 2061308).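 Note: plate controls were vehicle for no effect and reference inhibitor for full effect; nearly all actives have a fitted effect of over 55% in size.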 The following applies: ALDH2 enzyme inhibition qHTS, 1536-well; series mostly up to 56 µM.
Assay [3] has as its target Retinaldehyde dehydrogenase 3 (Homo sapiens) (UniProt P47895). As to the kind of experiment: qHTS for Inhibitors of the Aldehyde Dehydrogenase Family (ALDH1A3) Primary screen (AID 2061315).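 Note: plate controls were DMSO vehicle for no effect and reference inhibitor for full effect.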 The following applies: ALDH inhibition qHTS; series mostly up to 56 µM.
Assay [4] is described as follows: BET inhibitor-based combinations targeting novel dependencies in MECOM-rearranged (r) AML: OCI-AML3 cell line (AID 2202232). Note: nearly all actives have a fitted effect of over 35% in size. Note: potency is the fitted concentration of half-maximal effect. The note with it: CellTiter-Glo luminescence, 48 h; Potency: OCI-AML3 viability; series mostly up to 46 µM. The gist of the method:
(§1)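 Each compound was tested at eleven concentrations on cells seeded at 500/well. After two days' incubation, ATP-based luminescence reported viability; responses relative to DMSO and blank wells yielded AUC and cell-line-centred Z-AUC.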

Assay [5] can be described thus: BET inhibitor-based combinations targeting novel dependencies in MECOM-rearranged (r) AML: MV-4-11 cell line (AID 2202233). Note: nearly all actives have a fitted effect of over 45% in size. Note: potency is the fitted concentration of half-maximal effect. The note with it: MV-4-11 AML viability, CellTiter-Glo luminescence, 48 h; series mostly up to 46 µM. Put shortly:
(§2)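 First, 500 cells per well were seeded; next, drugs were pinned as 11-point doses; then plates sat 48 hr in the incubator; finally CellTiter-Glo was added and luminescence read, with AUC and Z-AUC computed.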
On the technique in general: In ATP-based viability assays light output follows the ATP content of the culture.

Assay [6] in a line: BET inhibitor-based combinations targeting novel dependencies in MECOM-rearranged (r) AML: HNT-34 cell line (AID 2202234). Note: nearly all actives have a fitted effect of over 35% in size. Note: potency is the fitted concentration of half-maximal effect. The note with it: HNT-34 AML viability, CellTiter-Glo luminescence, 48 h; series mostly up to 46 µM. The gist of the method: as §2
The nature of assay [7]: BET inhibitor-based combinations targeting novel dependencies in MECOM-rearranged (r) AML: UCSD-AML1 cell line (AID 2202235). Note: nearly all actives have a fitted effect of over 40% in size. Note: potency is the fitted concentration of half-maximal effect. The following applies: UCSD-AML1 AML cells viability, CellTiter-Glo, 48 h; series mostly up to 46 µM. Put shortly: as §2
Assay [8] is described as follows: BET inhibitor-based combinations targeting novel dependencies in MECOM-rearranged (r) AML: AML-191 cell line (AID 2202236; note: nearly all actives have a fitted effect of over 35% in size; note: potency is the fitted concentration of half-maximal effect). The following applies: AML-191 viability, CellTiter-Glo luminescence, 48 h; series mostly up to 46 µM. The gist of the method: as §1
The nature of assay [9]: BET inhibitor-based combinations targeting novel dependencies in MECOM-rearranged (r) AML: AML-194 cell line (AID 2202237; note: nearly all actives have a fitted effect of over 40% in size; note: potency is the fitted concentration of half-maximal effect). The note with it: AML-194 (MECOM-r AML) viability, CellTiter-Glo, 48 h; series mostly up to 46 µM. Put shortly: as §1
Assay [10] is described as follows: BET inhibitor-based combinations targeting novel dependencies in MECOM-rearranged (r) AML: SET-2 cell line (AID 2202231).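 Note: plate controls were DMSO treated cells for no effect and wells without cells for full effect; nearly all actives have a fitted effect of over 35% in size.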 The note with it: SET-2 AML cells viability, CellTiter-Glo luminescence, 48 h; viability: active compounds read low, concentration not given here. The gist of the method: as §1

Several values for one entry are separate records, joined by “and”; a condition that tells them apart may be missing. Equal entries are not always repeated. Inconclusive results are not listed. A number with no mark means an inactive call. Activity calls are given as the source filed them. Calls come from the whole dose curve; as a rule, active = well fitted curve in the direction sought with a large enough effect; inconclusive = small, poorly fitted or top-dose-only effect, or another doubt; inactive = no such curve, though single readings can be large; an effect the other way counts as inactive or inconclusive.

Cellular tumor antigen p53 (Homo sapiens), sequence (P04637 whole entry, looked up): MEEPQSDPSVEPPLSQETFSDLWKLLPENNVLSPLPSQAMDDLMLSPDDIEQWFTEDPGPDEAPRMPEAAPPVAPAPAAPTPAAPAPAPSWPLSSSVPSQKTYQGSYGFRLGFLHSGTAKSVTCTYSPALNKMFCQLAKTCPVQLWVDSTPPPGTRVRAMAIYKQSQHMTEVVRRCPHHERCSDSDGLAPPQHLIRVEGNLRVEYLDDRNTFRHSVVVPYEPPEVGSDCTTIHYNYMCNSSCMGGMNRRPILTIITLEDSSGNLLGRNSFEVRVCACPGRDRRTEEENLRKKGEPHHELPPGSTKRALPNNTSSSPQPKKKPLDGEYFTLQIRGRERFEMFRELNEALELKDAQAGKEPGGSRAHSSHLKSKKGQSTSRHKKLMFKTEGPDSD

With `CC(C)c1cc(CNc2nc(Nc3cc(C4CC4)[nH]n3)cc(N3CCN(C)CC3)n2)on1`, the Potency in [1] is 4.26 µM (active); in assay [4], 4.68 µM (active); in assay [5], 0.0742 µM (active); in [6] it was 0.0934 µM (active); in [7], 0.742 µM (active); in assay [8] it was 0.0833 µM (active). For the same compound, the Potency in assay [9] is 0.0934 µM (active). For the same compound, the Potency result in assay [2] and in [3] was “inactive” in each case.
`CCS(=O)(=O)c1cccc(-c2cc(C(=O)NC3CCN(C)CC3)c(C)c3[nH]c4ncc(C)cc4c23)c1`: the Potency is 12.2 µM (active) and 5.88 µM (active) in assay [1]; 1.48 µM (active) in [4]; 0.0934 µM (active) in [5]; 0.235 µM (active) in assay [6]; 0.934 µM (active) in [7]; 3.72 µM (active) in [8]. The Potency in assay [9] is 2.63 µM (active). For the same compound, the Potency entry in [2] and in [3] was “inactive” throughout.
On to `C[C@@H]1COCCN1c1cc(=O)n2c(n1)N(Cc1cncc(Cl)c1)[C@H](C(F)(F)F)CC2`, for which the activation in assay [1] was -34.6%. The Potency result in assay [2], in assay [3], in assay [4], in [5], in assay [6] and in assay [9] was “inactive” each time.
`CS(=O)(=O)c1ccc(C(=O)Nc2ccc(Cl)c(-c3ccccn3)c2)c(Cl)c1`: the activation in [1] was -14.7% and -1.91%. Moreover, the Potency result in assay [2], in [3], in assay [4], in assay [5], in [6] and in assay [7] was “inactive” in each case. In assay [9], the Potency result is “inactive”.
As usually defined, the viability is a per cent measure of how many cells are alive, often set against a control. As for `O=C(C1CC1)N1CC[C@@H](Cc2n[nH]c(=O)n2-c2ccc(-c3ccc4occc4c3)cc2)C1`, the activation in [1] is -2.33% and -15.1%. The Potency entry in assay [2], in assay [3], in assay [7], in assay [8] and in [9] was “inactive” throughout. Besides, the viability in [10] was 95.8%.
Take `Cc1cnc(Nc2ccc(OCCN3CCCC3)cc2)nc1Nc1cccc(S(=O)(=O)NC(C)(C)C)c1`: the activation in assay [1] was 27.2% and -7.14% and 27.9%. Moreover, the Potency entry in assay [2] and in assay [3] was “inactive” each time. For the same compound, the Potency in [4] was 2.63 µM (active); in [5], 0.742 µM (active); in [6], 1.66 µM (active); in assay [7], 2.35 µM (active); in assay [8], 3.32 µM (active); in assay [9], 5.25 µM (active).
In the case of `Clc1ccc(C2(c3ccc(-c4cn[nH]c4)cc3)CCNCC2)cc1`, in [1], the activation was -10.3% and 1.79%. The Potency entry in assay [2] and in assay [3] was “inactive” each time. In addition, the Potency in [4] is 18.6 µM (active); in [5], 4.17 µM (active); in assay [6], 5.25 µM (active); in assay [7], 18.6 µM (active); in assay [8] it was 18.6 µM (active); in assay [9] it was 20.9 µM (active).
For the compound `C=C1C[C@@]2(O)O[C@@]3(C[C@H]2C(C)C)[C@@H](C)CC[C@@H]13`, the activation in assay [1] is 3.34%. The Potency result in [2], in assay [3], in [4], in assay [5], in assay [6] and in [7] was “inactive” throughout. Moreover, the Potency result in [8] and in assay [9] was “inactive” throughout.
Take `CCCCCCCCCC(=O)N[C@@H](Cc1c[nH]c2ccccc12)C(=O)N[C@H](CC(N)=O)C(=O)N[C@@H](CC(=O)O)C(=O)N[C@@H]1C(=O)NCC(=O)N[C@@H](CCCN)C(=O)N[C@@H](CC(=O)O)C(=O)N[C@H](C)C(=O)N[C@@H](CC(=O)O)C(=O)NCC(=O)N[C@H](CO)C(=O)N[C@@H]([C@@H](C)CC(=O)O)C(=O)N[C@@H](CC(=O)c2ccccc2N)C(=O)O[C@@H]1C`: in assay [1], the activation was -9.73% and 21%. The Potency result in assay [2], in assay [3], in [4], in [5], in [6] and in assay [7] was “inactive” each time. The Potency result in assay [8] and in [9] was “inactive” each time.
For `Cc1cc(Nc2cc(N3CCN(C)CC3)nc(Sc3ccc(NC(=O)C4CC4)cc3)n2)n[nH]1`, in assay [1], the activation is 60.2%. The Potency result in [2] and in assay [3] was “inactive” each time. The Potency in [4] was 0.662 µM (active); in assay [5] it was 0.132 µM (active); in assay [6], 0.235 µM (active); in assay [7], 4.68 µM (active); in [8] it was 0.662 µM (active); in assay [9], 0.934 µM (active).
Consider `CC(=O)c1c(C)c2cnc(Nc3ccc(N4CCNCC4)cn3)nc2n(C2CCCC2)c1=O`, for which the activation in assay [1] was 46.5% and -19.6%. The results for the activity change, negative = inhibition in [2] and in assay [3] were 10.9% [at 5.59 µM] and -7.36% [at 5.59 µM], respectively. Besides, the Potency was 20.9 µM (active) in assay [4]; 6.61 µM (active) in assay [5]; 16.6 µM (active) in assay [6]; 13.2 µM (active) in assay [7]; 16.6 µM (active) in assay [8]; 14.8 µM (active) in [9].
Take `NC(=O)c1c(OCc2c(F)cc(Br)cc2F)nsc1NC(=O)NCCCCN1CCCC1`: the activation in assay [1] is 9.77%. The Potency entry in [2] and in assay [3] was “inactive” each time. Also, the Potency in [4] is 20.9 µM (active); in [5], 20.9 µM (active); in [6], 23.5 µM (active); in assay [8], 26.3 µM (active); in [9], 26.3 µM (active).
On to `CC1=C[C@@H]2[C@@H]([C@@H](O)C[C@@]3(C)[C@H]2C[C@@H](C)[C@]3(O)C(=O)CO)[C@@]2(C)Cc3cnn(-c4ccccc4)c3C=C12`, for which, in assay [1], the activation is -34.9%. The Potency entry in [2] and in [3] was “inactive” in each case. Also, the Potency in [4] and in [5] was 18.6 µM (active) each time.
Turning to `CC1=C(C(=O)Nc2cc3cn[nH]c3cc2F)C(c2ccc(C(F)(F)F)cc2)CC(=O)N1` (configuration not stated), the activation in assay [1] is -14.3% and -24.1%. Moreover, the Potency entry in [2] and in assay [3] was “inactive” in each case. In assay [4], the Potency is 2.95 µM (active).
Regarding `CCCCCN(CCC12CC3CC(CC(C3)C1)C2)C(=O)NCCCc1ccncc1`, the Potency was 23.9 µM (active) in [1]; 18.6 µM (active) in assay [4]; 13.2 µM (active) in assay [5]; 16.6 µM (active) in assay [6]; 14.8 µM (active) in assay [7]; 20.9 µM (active) in [8]. Moreover, the Potency in assay [9] was 18.6 µM (active). Moreover, the Potency entry in assay [2] and in [3] was “inactive” in each case.
On to `COc1cc(N2CCC(N3CCN(C)CC3)CC2)ccc1Nc1ncc(Cl)c(Nc2ccccc2P(C)(C)=O)n1`, for which the Potency was 3.01 µM (active) in assay [1]; 0.742 µM (active) in assay [4]; 0.0186 µM (active) in [5]; 0.934 µM (active) in assay [6]; 0.742 µM (active) in assay [7]. For the same compound, the Potency entry in [2] and in assay [3] was “inactive” each time.

For the origin of these results see PubChem BioAssay (NCATS).
